Compound activity (PubChem BioAssay)
KB-3-1 tox = kills parental KB-3-1 adenocarcinoma cells. Potency, µM (top dose mostly 46.1 µM), hits mostly cytotoxic. 400,000 compounds, 1.4% hits. AID 1347075. KB-3-1 viability, CellTiter-Glo ATP luminescence, 72 h; further: nearly all actives have a fitted effect of over 60% in size
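KB-3-1 parental drug-naive adenocarcinoma cells in DMEM/10% FBS, incubated 72 h at 37 C with pin-transferred compounds across a concentration series. Viability by CellTiter-Glo luminescence; concentration-response curves fitted after normalization.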
S2 tox = cell viability loss in ATXN counter-screen | S2 cells (HEK-293 line with an ATXN2-luciferase reporter) viability, CellTiter-Fluor protease fluorescence, 24 h | Potency, µM (top dose mostly 56.7 µM), hits mostly cytotoxic | 400,000 compounds, 0.49% hits | AID 651635; further: nearly all actives have a fitted effect of over 40% in size
KB-V1 cytotox = kills drug-selected multidrug resistant KB-V1 cells. KB-V1 MDR cells viability, CellTiter-Glo, 72 h. Potency, µM (top dose mostly 46.1 µM), usual class: cytotoxic. 400,000 compounds, 3.4% hits; further: nearly all actives have a fitted effect of over 60% in size
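KB-V1 MDR subline cells in DMEM (phenol-red free, 10% FBS) exposed to compounds in qHTS concentration series for 72 h at 37 degrees C. Viability read by CellTiter-Glo luminescence; concentration-effect curves fitted after normalization and correction.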
HT1080-NT tox = kills 2HG-producing HT-1080-NT fibrosarcoma cells | HT-1080-NT fibrosarcoma viability, CellTiter-Glo ATP luminescence, 48 h | Potency, µM (series often up to 46.1 µM), actives largely listed as cytotoxic | 360,000 compounds, 1.6% hits | AID 686970;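 further: NT is the 2HG producing partner of a matched IDH1 knockdown line; nearly all actives have a fitted effect of over 55% in size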
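Viability of the 2HG-overproducing fibrosarcoma line after 48 hours of compound exposure at 37 degrees C was determined by luminescence with CellTiter-Glo, and concentration-effect curves were then fitted and categorized.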
HT1080 IDH1KD tx = HT-1080 IDH1 knockdown cell toxicity (counter line) | HT-1080 IDH1 knockdown viability, ATP luminescence, 48 h | Potency, µM (top dose mostly 46.1 µM), most hits filed as cytotoxic | 360,000 compounds, 2% hits
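After a 2 h attachment period, IDH1KD HT-1080 cells took pin-transferred compound for 48 h at 37 °C; ATP-based luminescence after 10 min room-temperature reagent incubation reported viability.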
ATXN2 expr inh = inhibitors of ATXN2 expression; HEK-293 ATXN2-luciferase reporter, luminescence, 24 h; Potency, µM (highest dose often 57 µM), actives largely listed as inhibitors; 360,000 compounds, 0.72% hits; AID 1745845; further: nearly all actives have a fitted effect of over 55% in size
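ATXN2-luciferase reporter cells (luciferase flanked by upstream and downstream ATXN2 gene portions) were treated 24 h at 37 °C with compounds at up to 57 uM. SteadyGlo luminescence gave expression; GF-AFC fluorescence gave viability.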
Hits are given with their value; . = inactive; ? = inconclusive; / = no result given; [ ] = remark or other dose. An excerpt weighted towards active compounds, which were near 6.2% of everything screened. The call rests on the fitted dose curve; in most records, active means well fitted curve in the direction sought with a large enough effect; inconclusive means small, poorly fitted or top-dose-only effect, or another doubt; inactive means no such curve, though single readings can be large; an effect the other way counts as inactive or inconclusive.

SMILES	KB-3-1 tox	S2 tox	KB-V1 cytotox	HT1080-NT tox	HT1080 IDH1KD tx	ATXN2 expr inh
OC[C@@H]1CN(Cc2ccco2)C[C@H](n2cnc3c(NC4CCCC4)ncnc32)O1	.	.	.	.	.	.
Cc1ccc2c(c1)CN(C(=O)CC(c1ccccc1)c1ccco1)CC(C)O2 (centres undefined)	/	.	/	/	/	/
O=C(O)CCS(=O)(=O)c1nc(-c2cccs2)cc(C(F)(F)F)n1	.	.	.	?	?	.
CCOC(=O)c1[nH]c(C)c(C(=O)Nc2ccc(C)c(C)c2)c1C	?	.	?	.	.	.
Cc1c2cnn(CC(=O)N3CCN(c4ccc(F)cc4)CC3)c(=O)c2c(C)n1Cc1ccccc1F	.	/	.	/	/	/
Cn1c(SCC(=O)Nc2cccc(Br)c2)nnc1-c1cc2ccccc2o1	.	?	16µM	.	.	?
O=C(O)c1cccc(NC(=O)c2ccccc2)c1	.	.	?	.	.	.
CC(=O)Nc1ccccc1-c1nc(CNC(=O)c2cc(C)ccc2C)c(C)o1	/	.	/	/	/	/
COc1ccc(NC(=O)c2cc(C3CC3)nc3c2c(C)nn3-c2ccc(C)cc2)cc1OC	.	.	.	/	/	.
Cc1ncc(CO)c(/C=N/Nc2ccc(C(F)(F)F)cn2)c1O	?	.	.	.	?	6.3µM
CO/N=C(/CNC(=O)c1cccc(Cl)c1)c1ccc(Cl)cc1	.	.	23µM	.	.	.
COc1ccccc1C1(O)CCN(C(=O)c2cccs2)CC1	.	.	21µM	.	.	.
Cc1ccc(S(=O)(=O)N2CCN(C(=O)COc3ccc(Br)cc3)CC2)cc1	.	?	16.4µM	.	.	.
Cn1c(SCC(=O)N/N=C/c2cccs2)nc2ccccc21	.	.	.	.	.	.
Cc1cc(C)c(C)c(S(=O)(=O)N2CCN(c3ncnc4ccccc34)CC2)c1C	18.4µM	.	?	?	23.1µM	/
NCCN(Cc1ccc(Cl)c(Cl)c1)c1ccc(Br)cn1	/	/	/	11µM	10µM	/
COc1ccccc1N1CCN(Cc2nnc(-c3ccccc3C)o2)CC1	.	.	?	/	/	.
Cc1ccccc1-c1nnc(NC(=O)Nc2ccc3ccccc3c2)s1	?	/	.	/	/	/
Fc1ccc(Cn2cccc2C2=NC(c3ccccc3)CO2)cc1 (centres undefined)	.	.	.	.	.	.
Cc1ccc(C)c(NC(=O)C(=O)NCCc2csc3nc(-c4ccccc4C)nn23)c1	?	.	?	/	/	.
COc1ccc(OC)c(C(C(=O)NCc2ccco2)N(C(=O)Cn2nnc3ccccc32)C2CC2)c1 (centres undefined)	.	.	6.5µM	.	.	.
CCC1=Nc2cc(C(=O)NCC3CCCO3)ccc2Sc2ccc(Cl)cc21 (centres undefined)	9.2µM	?	.	?	16µM	.
Cc1cc(Cl)ccc1N=C1N=C(N)c2ccccc21	.	?	.	23.1µM	?	.
CCNc1c2c3c(cccc3n(C)c1=O)C(=O)c1ccccc1-2	?	?	1.16µM	.	.	.
CCOC(=O)c1cnc(SCCc2ccccc2)nc1N	.	.	23µM	.	.	.
SMILES	KB-3-1 tox	S2 tox	KB-V1 cytotox	HT1080-NT tox	HT1080 IDH1KD tx	ATXN2 expr inh
O=c1[nH]c(SCc2ccccc2)nc2c1CCCC2	.	.	.	/	/	.
COc1ccc(-c2nnc(NC(=O)c3ccc(S(=O)(=O)N4CCc5ccccc5C4)cc3)o2)cc1	?	?	10µM	?	.	?
O=c1[nH]c2cc([N+](=O)[O-])ccc2c2ccccc12	.	.	?	.	?	.
COC(=O)CN(c1cc(Cl)ccc1OC)S(=O)(=O)c1ccc(OC)c(OC)c1	.	.	2.3µM	.	.	.
COc1ccccc1-c1ccnc(-n2ncc(C(=O)NCc3cccnc3)c2C)n1	/	.	/	/	/	/
Cc1c(C(=O)N/N=C/c2c(O)ccc3ccccc23)nnn1-c1nonc1N	?	?	.	?	0.58µM	1.6µM
CCOc1ccc(S(=O)(=O)/N=C(/Nc2ccc(C)c(S(=O)(=O)N3CCOCC3)c2)c2ccccc2)cc1	.	.	9.2µM	.	.	.
COc1ccc(Cn2c(CCC(=O)Nc3ccc(Br)c(C)c3)nc3cccnc32)cc1	.	/	.	/	/	/
COc1ccc(OCC(=O)c2c(O)c3ccccc3oc2=O)cc1	?	.	20.6µM	.	.	.
C=C(C)C(=O)Nc1ccc2nn(-c3ccccc3O)nc2c1	.	.	.	.	.	/
Cc1cc2nc(-c3ccccc3)c(Cc3ccccc3)n2c(C)c1Br	.	.	.	?	.	.
CC1=C([N+](=O)[O-])C(c2ccccc2)C2=C(N1)c1ccccc1C2=O (centres undefined)	0.82µM	.	4.61µM	?	?	?
Oc1cccc(/C=C/c2ccc3cccc(O)c3n2)c1	?	.	?	33µM	?	.
OC(CCN1CCCCC1)(c1ccccc1)C1CC2C=CC1C2 (centres undefined)	/	?	/	/	/	.
COc1ccc(NC(=O)CN(C)CC(=O)c2c(C)[nH]c3ccccc23)cc1	.	.	7.31µM	.	.	.
O=C(NC1CCCCC1)C(c1ccco1)N(C(=O)c1csnn1)C1CCCC1 (centres undefined)	.	.	16µM	.	.	.
Cc1ccc(C(=O)NC(C#N)=C(Cl)Cl)cc1	?	?	.	6.5µM	21µM	.[11.3 µM]
Cc1ccc(OCCNCc2ccccc2)c(C)c1	.	.	?	.	.	.
CCOc1ccc(CNC(=O)c2cc3oc4ccccc4c3n2C)cc1	?	.	?	.	.	.
CCOC(=O)N1CCN(c2ccc([N+](=O)[O-])cc2F)CC1C (centres undefined)	.	.	23.1µM	.	.	.
COc1cc(/C=C/c2ccc3cccc([N+](=O)[O-])c3n2)ccc1OCC(=O)O	.	.	.	.	.	/
CN1CCc2c(n(CC(O)CNCc3ccccc3)c3ccccc23)C1=O (centres undefined)	.	.	.	?	?	/
CCN(CC)C(=O)Oc1ccc2c(=O)c(-c3ccc(OC)cc3)c(C)oc2c1	.	?	9.2µM	.	.	.
